Results on 63 compounds are retold here after PubChem BioAssay AID1220 (Sanford-Burnham Center for Chemical Genomics, 2008).

Usually inhibition stands for the relative decrease from the control value, in per cent.

In all, about 190,000 compounds went through this assay and about 1,300 (0.68%) were called active. The full list was thinned out, with actives kept by preference. Values without a mark were called inactive. Rule as the data show it: active = inhibition above about 50%; inactive = the rest.

In the assay the target is Mannose-6-phosphate isomerase (Homo sapiens) (UniProt P34949). Nature of the assay: MPI inhibition at elevated mannose 6-phosphate – biochemical, fluorescence intensity, high mannose 6-phosphate, primary screen (AID 1220). The note with it: recombinant PMI enzyme, coupled fluorescence intensity; at 20 µM; hits give high values.
Sequence of Mannose-6-phosphate isomerase (Homo sapiens) (P34949 whole entry, looked up): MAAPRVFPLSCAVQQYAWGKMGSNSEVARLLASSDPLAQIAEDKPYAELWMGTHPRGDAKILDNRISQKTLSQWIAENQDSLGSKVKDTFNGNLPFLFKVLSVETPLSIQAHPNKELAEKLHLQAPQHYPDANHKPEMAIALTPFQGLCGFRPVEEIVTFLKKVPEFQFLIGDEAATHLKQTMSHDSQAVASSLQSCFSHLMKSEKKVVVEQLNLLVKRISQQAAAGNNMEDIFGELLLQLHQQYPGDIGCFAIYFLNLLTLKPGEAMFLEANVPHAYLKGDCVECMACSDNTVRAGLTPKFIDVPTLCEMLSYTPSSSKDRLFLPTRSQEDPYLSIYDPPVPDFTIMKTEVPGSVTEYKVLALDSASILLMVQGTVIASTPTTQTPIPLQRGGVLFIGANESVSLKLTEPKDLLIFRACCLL
Consider `Cc1cc(C)nc(NC(=O)c2csnn2)c1`, for which the inhibition was -2.9%.
As for `COc1ccc(N2C(=O)/C(=C\c3ccco3)N=C2SCC(=O)N(C(C)C)C(C)C)cc1Cl`, the figure is 2.5%; as for `Cn1c(C(=O)N2CCCc3ccccc32)cc2sccc21`, -3.3%; as for `COc1cccc(C2=NOC(C(=O)NC3CCCCC3)C2)c1` (stereo not drawn), 53.2% (active).
For the compound `Cc1ccc(-c2nc(C)sc2CC(=O)OCC(=O)Nc2cccc([N+](=O)[O-])c2)cc1`, the inhibition was -5.6%.
In the case of `C#CCNC(=O)C1CCN(c2ccc(S(=O)(=O)N3CCOCC3)cc2Cl)CC1` it was -1.4%; in that of `Cc1ccc(NCc2ccc(Cl)nc2)c(NCc2ccc(Cl)nc2)c1`, -88.3%; in that of `O=C(COc1ccccc1)NCCSCc1ccco1`, 5.1%.
With `Cc1nn(-c2ccccc2)c2[nH]c(=O)c(CNc3ccc4c(c3)OCCO4)cc12`, the inhibition is 54.2% (active).
As for `Cc1ccc(C(=O)NNc2cc(N3CCCC3)nc(N3CCCC3)n2)cc1`, the figure is 51.4% (active); as for `Cc1cccc2cn[nH]c12`, -8.9%; as for `CN(C1=C(NC(=O)c2ccc(Cl)cc2)C(=O)c2ccccc2C1=O)c1ccccc1`, 25.2%.
`O=C1c2ccccc2C(Nc2ccc3c(c2)OCO3)N1Cc1ccc2c(c1)OCO2` (stereo not drawn): the inhibition was 23.7%.
`O=[N+]([O-])c1cccc(/C=N/NC2=NCCCCC2)c1`: the inhibition was -4.3%.
In the case of `COCCNC(=O)c1ccc2c(c1)NC(=O)CS2` it was 53.7% (active).
In the case of `Cc1ccc(NS(=O)(=O)c2ccc3[nH]c(=O)c(=O)[nH]c3c2)cc1Cl` it was 14.3%; in that of `Nc1ccc2nn(-c3cccc4ccccc34)nc2c1`, 62.8% (active).
In the case of `O=C(c1ccc(OC2CCN(Cc3ccccn3)CC2)cc1)N1CCCC(O)C1` (stereo not drawn) it was -8.1%.
Take `O=C1C=C(NCc2ccccc2)c2ccccc2C1=O`: the inhibition was 7.9%.
Consider `Clc1ccc(-c2ccc(C=Nc3ccc(N4CCOCC4)cc3)o2)cc1`, for which the inhibition is 24.7%.
In the case of `CC(C)(C=O)C1=CC(=O)c2ccccc2C1=O` it was 12.2%; in that of `Nc1nc(SCC(=O)NCCO)nc2sc3c(c12)CCCC3`, 5.1%; in that of `CCNC(=S)Nc1cc(OCC)c(N2CCOCC2)cc1OCC`, 58% (active).
Take `Cc1ccc(O)c(CNc2ccccn2)c1`: the inhibition was -7.2%.
As for `N#C/C(=C\c1cn(Cc2ccccc2)c2ccccc12)C(=O)NCc1ccco1`, the figure is 15.2%.
On to `CCN(CC)c1ccc(C=Nc2ccc(C#N)cc2)c(O)c1`, for which the inhibition is 40.4%.
Turning to `O=C1C2C3C=CC(C4CC34)C2C(=O)N1/N=C/c1ccc(-c2ccc(Cl)cc2[N+](=O)[O-])o1` (stereo not drawn), the inhibition is 7.4%.
As for `COc1ccc(NS(=O)(=O)c2cccc(NC(=O)CCS(=O)(=O)c3ccccc3)c2)cc1`, the inhibition was 8.9%.
Consider `CC(=O)N1C(=O)/C(=C2\SC(=S)N(NS(=O)(=O)c3ccc(C)cc3)C2=O)c2ccccc21`, for which the inhibition is 38.2%.
As for `CCCC(=O)NC(c1ccccc1Cl)c1c(O)ccc2ccccc12` (stereo not drawn), the figure is 13.4%.
As for `COC(C(=O)Nc1ccc(F)cc1F)c1ccccc1` (stereo not drawn), the figure is 0.3%; as for `CCOC(=O)c1nn(-c2ccc(C)c(C)c2)c(=O)c2c(N)scc12`, 54.4% (active); as for `CCOC(=O)C1(C)C=C(Nc2ccc(OC)cc2)C(=O)N1c1ccc(OC)cc1` (stereo not drawn), 18%.
In the case of `c1ccc(OCCCc2nc(-c3cccnc3)no2)cc1`, the inhibition was -2.4%.
With `C=CCSC1=N/C(=C\c2ccc(C)o2)C(=O)S1`, the inhibition was 7.9%.
In the case of `CSc1nsc(/C=C/Nc2ccc(F)cc2F)c1C#N` it was 21.4%; in that of `Cc1ccc2nc(-c3ccccc3)c(CN3CCOCC3)n2c1`, -1%.
With `CCCc1ccc(C#N)c(SC2CC(=O)N(c3ccc(OC)cc3)C2=O)n1` (stereo not drawn), the inhibition was 40.6%.
Regarding `Cc1ccc(O)c(N=Cc2cccs2)c1`, the inhibition was 65.7% (active).
Consider `Fc1ccc(NCc2cccnc2)cc1`, for which the inhibition was -2%.
For the compound `CCOc1cc(N2CCOCC2)c(OCC)cc1NC(C)C(=O)N1CCN(CC)CC1` (stereo not drawn), the inhibition was 57.1% (active).
As for `Cc1cc(C(=O)Nc2ccccc2C#N)n(-c2ccccc2)n1`, the inhibition is 1.2%.
In the case of `N#C/C(=C/c1ccc(-c2ccccc2[N+](=O)[O-])o1)C(N)=O` it was 51.9% (active); in that of `CC1CCN(CCNC(=O)CN(C)S(=O)(=O)c2cccc3nsnc23)CC1`, 0.3%; in that of `O=C(c1cccc(F)c1)N1CCN(c2ccc([N+](=O)[O-])c3cccnc23)CC1`, 62.3% (active).
Take `O=C(CNC(=S)N(CCCN1CCOCC1)Cc1cccs1)N1CCOCC1`: the inhibition is -1.9%.
In the case of `CCN1CCN(c2nc(-c3ccncc3)nc3ccccc23)CC1` it was 6.3%; in that of `CC(=O)NCC(=O)N(C)C(C(=O)Nc1ccc2c(c1)OCCO2)c1ccc(C)cc1` (stereo not drawn), 5.2%; in that of `CC1=CC(C)(C)Nc2ccc(OC(=O)CN3C(=O)c4ccccc4C3=O)cc21`, 26.2%.
For the compound `COc1ccccc1OCC(=O)Nn1c(=S)[nH]c2ncccc2c1=O`, the inhibition is -3.7%.
As for `CCOc1ccccc1C1N(c2ccc(OC)cc2)C(=O)C2CCCN21` (stereo not drawn), the figure is 2.6%; as for `O=C(Nc1ncc(Cc2cccc(Cl)c2Cl)s1)c1ccc([N+](=O)[O-])cc1`, -1%; as for `O=C(NCc1ccccn1)c1cccs1`, 4.7%.
On to `CC(C)Cc1ccc(/C=C/C(=O)N2CCCCC2)cc1`, for which the inhibition is 9.7%.
Turning to `O=c1[nH][nH]c(C(F)(F)F)c1C=Nc1ccccc1Cl`, the inhibition is -6.7%.
In the case of `CCN1/C(=C/c2ccc3ccccc3[n+]2CC)C=Cc2ccccc21` it was 17.7%.
Consider `CCOc1ccccc1NS(=O)(=O)c1c(C)noc1C`, for which the inhibition is 54.2% (active).
In the case of `O=C(O)C1CCCCC1C(=O)Nc1ccccc1F` (stereo not drawn) it was 7%; in that of `COCCn1nnnc1C(C(C)C)N1CCSCC1` (stereo not drawn), -8%.
As for `CC(C)C(c1nnnn1Cc1ccc(F)cc1)N1CCN(C2CCCC2)CC1` (stereo not drawn), the figure is 3%; as for `Oc1ccc2ccccc2c1C=Nc1ccc(N2CCOCC2)cc1`, 29%; as for `Cn1c(SCC(=O)c2ccc3c(c2)OCO3)nnc1C1COc2ccccc2O1` (stereo not drawn), 1.3%.
On to `CN1C(=O)c2cccc3c(S(=O)(=O)NCc4ccco4)ccc1c23`, for which the inhibition is 1.8%.
